A selection: hits, their analogues and other compounds. The true share with any hit is near 9.4%.
SMN2 splice up: SMN2 splice variant enhancement | HEK293 SMN2-luciferase splicing reporter, luminescence, 30-36 h | Potency, µM (titrated, usually from 46.1 µM), most hits filed as activators | actives 2.8% (n = 210,000); also: nearly all actives have a fitted effect of over 55% in size
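qHTS luciferase splicing reporter: luminescence rises when SMN2 exon 7 is included in transfected HEK293 cells. Compound exposure lasted 30-36 h at 37C, with 4.5 mM final sodium butyrate as control, followed by a ONE-Glo read.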
Rab9 prom act: Rab9 promoter activation; Huh7 Rab9 promoter-luciferase reporter, luminescence, 24 h; Potency, µM (highest dose often 9.22 µM), most hits filed as activators; actives 2.8% (n = 320,000); AID 485297; also: nearly all actives have a fitted effect of over 60% in size
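Promoter activation is measured as luciferase luminescence in Huh7 cells stably transfected with a Rab9 promoter–luciferase construct, following 24 h compound exposure at 37 °C and 10 min reagent incubation at ambient temperature.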
ELG1 DNA repair: blocks ELG1-dependent DNA repair in HEK293T cells | actives 2.3% (n = 330,000) | AID 504467 | Potency, µM (highest dose often 46.1 µM), hits mostly inhibitors | HEK293T ELG1-luciferase reporter, luminescence, 16 h; DNA damage induced by 5-fluorouridine; also: nearly all actives have a fitted effect of over 55% in size
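HEK293T cells expressing luciferase-tagged ELG1 (2,000/well) received 5-Fluorouridine plus compound or DMSO for 16 hr at 37 °C. Luciferase was read by ONE-Glo luminescence after 30 min at room temperature.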
ELG1 genotox: genotoxicity induction in ELG1-luciferase HEK293T cells; HEK293T ELG1-luciferase reporter, luminescence, 16 h; Potency, µM (top dose mostly 46 µM), usual class: activators; actives 1.3% (n = 330,000); AID 504466; also: nearly all actives have a fitted effect of over 60% in size
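After overnight (16 hr) compound treatment at 37 °C, ELG1-luciferase HEK293T cells were lysed with ONE-Glo; luminescence quantified 30 min later at room temperature.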
FLuc modulator: counter-screen for miR-21 project: firefly luciferase inhibitors or activators; actives 6.9% (n = 360,000); Potency, µM (highest dose often 57.5 µM), hits mostly inhibitors; purified FLuc, Km substrates, luminescence inhibition; P08659; AID 588342; also: nearly all actives have a fitted effect of over 55% in size
Target sequence (P08659 whole entry, looked up): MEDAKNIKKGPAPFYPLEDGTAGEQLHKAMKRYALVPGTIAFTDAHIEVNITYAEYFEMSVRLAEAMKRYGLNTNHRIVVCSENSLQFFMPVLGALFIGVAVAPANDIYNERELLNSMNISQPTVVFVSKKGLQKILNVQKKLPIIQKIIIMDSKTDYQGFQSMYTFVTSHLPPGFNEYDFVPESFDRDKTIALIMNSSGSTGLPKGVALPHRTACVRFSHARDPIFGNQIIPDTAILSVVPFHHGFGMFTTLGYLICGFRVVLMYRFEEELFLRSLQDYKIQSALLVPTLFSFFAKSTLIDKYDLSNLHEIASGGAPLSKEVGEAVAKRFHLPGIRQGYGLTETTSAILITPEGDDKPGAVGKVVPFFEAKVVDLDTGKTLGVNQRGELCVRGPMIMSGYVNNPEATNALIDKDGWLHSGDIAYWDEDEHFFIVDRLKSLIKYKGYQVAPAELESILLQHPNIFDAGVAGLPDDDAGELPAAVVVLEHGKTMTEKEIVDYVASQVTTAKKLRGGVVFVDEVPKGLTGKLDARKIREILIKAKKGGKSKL
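Biochemical qHTS of compounds, final roughly 60 µM downward over six points, against 10 nM purified firefly luciferase using Km concentrations of substrates (10 uM D-luciferin, 10 uM ATP) in Tris acetate pH 7.5 buffer; luminescence output.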
NPC1 prom act: activators of NPC1 promoter; Huh7 NPC1 promoter luciferase reporter, 24 h; Potency, µM (series often up to 9.22 µM), most hits filed as activators; actives 2.4% (n = 320,000); also: nearly all actives have a fitted effect of over 60% in size
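Stably transfected Huh7 (NPC1 promoter→luciferase), 1500 cells/well in Opti-MEM + 10% FBS, 2 h settle, then compound 24 h at 37 °C. Luminescence after 10 min with Amplite reagent.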
Hits are given with their value; . = inactive; ? = inconclusive; / = not tested or not shown; [ ] = remark or other dose. Calls follow the shape of the dose curve; as a rule, active = well fitted curve in the direction sought with a large enough effect; inconclusive = small, poorly fitted or top-dose-only effect, or another doubt; inactive = no such curve, though single readings can be large; an effect the other way counts as inactive or inconclusive.

SMILES | SMN2 splice up | Rab9 prom act | ELG1 DNA repair | ELG1 genotox | FLuc modulator | NPC1 prom act
CCS(=O)(=O)N1Cc2ccccc2CC1C(=O)Nc1nc(C)cs1 (centres undefined) | . | ? | ? | ? | 19µM | .
C=CCn1c(=S)[nH]c2scc(-c3cccs3)c2c1=O | . | . | ? | . | 13µM | .
O=C(N/N=C/c1cc([N+](=O)[O-])ccc1O)NC12CC3CC(CC(C3)C1)C2 | . | . | ? | 14.6µM | ? | .
COc1ccc2nc(NC(=O)c3cnccn3)sc2c1 | 3.98µM | 2.24µM | ? | ? | 3.01µM | 3.16µM
CCn1cc(S(=O)(=O)c2ccc(OC)cc2)c(=O)c2cc(F)c(N3CCC(C)CC3)cc21 | / | / | / | / | . | /
CCc1ccccc1NNC(=O)c1cc(C)on1 | / | . | . | . | . | .
O=[N+]([O-])c1ccc2[nH]c(O)c(N=Nc3ccc(F)cc3)c2c1 | / | . | . | . | . | .
O=C(OCC(=O)c1c[nH]c2ccccc12)c1ccc(Br)o1 | / | . | ? | . | 16.9µM | .
COc1ccc(N/C(C)=C/C(=S)Nc2ccccc2)cc1 | . | . | . | . | 11µM | .
COc1ccc(C(=O)Oc2ccc(C(c3c(C)[nH][nH]c3=O)c3c(C)[nH][nH]c3=O)cc2)cc1 | . | / | / | / | 17µM | /
C=CCc1cccc2cc(C(=O)Nc3ccc(F)cc3)c(=O)oc12 | . | ? | ? | ? | . | ?
CCOc1ccc2nc(N3CCN(C(=O)c4ccc5c(c4)CCCC5)CC3)sc2c1 | / | / | / | / | . | /
COc1ccc(-c2nc3ccccn3c2NCc2ccc3c(c2)OCO3)cc1 | 14µM | ? | ? | . | 4.8µM | ?
O=S(=O)(Nc1cccc(-c2ccc(N3CCOCC3)nn2)c1)c1cc(Cl)ccc1Cl | / | ? | ? | ? | 7.6µM | .
CC1=NN(c2ccccc2)C(=O)/C1=C\c1cc(C)n(-c2ccccc2)c1C | . | . | ? | ? | 0.536µM | .
COc1ccc([C@H]2CC(=O)C=C(c3cccc(Cl)c3O)C2)cc1OC | / | . | ? | . | . | .
Cc1ccc(CNC(=O)C2(S(=O)(=O)c3ccccc3)CC=CC2)cc1 | / | 4µM | ? | ? | 15µM | 4µM
C/C(=N/Nc1nc(-c2ccccc2)cc(-c2ccccc2)n1)c1ccc(N)cc1 | ? | . | 8.2µM | . | 5.36µM | .
c1ccc(Sc2ncnc3ccccc23)cc1 | / | . | . | . | 19µM | .
Cn1ccc2cc(S(=O)(=O)N3CCCN(C(=O)Nc4ccccc4Br)CC3)ccc21 | / | / | / | / | . | /
Cc1cc(/C=N/Nc2nc(N3CCOCC3)nc(N3CCOCC3)n2)c(C)n1-c1ccccc1 | . | . | 7.3µM | . | ? | .
Oc1ccc(N=Nc2ccc3c(c2)OCO3)c2ccccc12 | / | 3.2µM | ? | 5.2µM | 7.6µM | ?
NC(=O)CN(N=Nc1cccc([N+](=O)[O-])c1)c1cccc([N+](=O)[O-])c1 | . | . | . | . | . | .
COc1ccc(Cl)cc1C(=O)NNC(=O)CSc1nnnn1C | . | . | . | . | . | .
CCN=C1NN=C(c2cc(C)n(CCc3ccccc3)c2C)CS1 | . | . | . | ? | . | .
SMILES | SMN2 splice up | Rab9 prom act | ELG1 DNA repair | ELG1 genotox | FLuc modulator | NPC1 prom act
Nc1ccc(-c2cc(-c3cccc(N)c3)nc(-c3ccccc3)n2)cc1 | . | . | ? | . | . | .
Cc1ccc(N=Nc2c(O)n(CN3CCOCC3)c3ccccc23)cc1 | 22µM | 0.4µM | ? | 3.7µM | 2.7µM | 1.4µM
CC1CCCC(C)N1c1nnc(NC(=O)c2cc(-c3ccc(Br)cc3)on2)s1 (centres undefined) | . | . | . | . | . | .
CSc1ccccc1OCc1cc(C(=O)NC2CCc3ccccc32)no1 (centres undefined) | / | . | . | . | . | .
Cc1ccc(NC(=O)c2cnccn2)c(Br)c1 | / | ? | ? | ? | 21.3µM | ?
Cc1ccc2nc(-c3ccc(NC(=O)CCN4C(=O)c5ccccc5C4=O)cc3)sc2c1 | 0.32µM | 0.25µM | ? | 1µM | 1.5µM | 0.4µM
O=C(Nc1ccccc1Br)c1cc(=O)c2ccccc2o1 | / | 4µM | ? | 7.3µM | 12µM | 2.5µM
Cn1c(CO)nc2cc(N)ccc21 | / | . | . | . | 17µM | .
O=C(Cc1ccccc1)Nc1ccc(NC(=O)C2CCCCC2)nc1 | / | . | 5.2µM | . | . | .
O=c1[nH]c(/C=C/c2ccccn2)nc2ccccc12 | / | 1.58µM | ? | ? | 19µM | 1.58µM
COc1cc(/C=C2\SC(=Nc3ccccc3OC)NC2=O)ccc1O | / | . | ? | . | ? | .
O=C(CCc1nnc(CCCCc2ccccc2)o1)NCCn1cccn1 | . | . | . | . | . | .
COc1ccc(C(=O)Nc2cc(C(=O)NCCc3ccccc3)ccc2Cl)cc1 | 10µM | . | . | . | ? | .
COc1ccccc1NS(=O)(=O)c1cccc(-n2c(O)c(C=Nc3ccccc3C(=O)O)c3ccccc3c2=O)c1 | / | . | ? | . | ? | .
Cc1cc(C)c2sc(N3CCN(C(=O)c4ccc(N(C)C)cc4)CC3)nc2c1 | / | / | / | / | . | /
Cc1nc2ccc(NC(=O)c3ccco3)cc2nc1C | . | ? | ? | . | ? | .
O=C(/C=C/c1cccnc1)c1ccccc1O | / | . | . | . | 17µM | .
Cc1cc(C)c(Cn2cnc3nc4c(cc3c2=O)CCCC4)c(C)c1 | / | / | / | / | . | /
Cc1cccc(N2CCN(C(=O)c3oc(=O)c4ccccc4c3-c3ccccc3)CC2C)c1 (centres undefined) | . | / | / | / | . | /
O=C1C2C3C=CC(C4CC34)C2C(=O)N1/N=C/c1cccs1 (centres undefined) | . | . | ? | . | 17µM | .
COc1ccc(NC(=O)c2cc(C)no2)cc1 | / | .[1.84 µM] | ? | . | ? | .
O=C(Nc1ccc(O)c2c(=O)cc(-c3ccccc3Cl)oc12)c1ccc(F)cc1 | / | . | . | . | . | .
CC(c1ccccc1)N(CCC(c1ccccc1)C1CCOC(C)(C)C1)C(=O)c1ccco1 (centres undefined) | . | . | 23µM | . | . | .
CCOC(=O)C1CCN(c2nc3ccccc3nc2C(C#N)C(=O)NCCc2ccccc2)CC1 (centres undefined) | . | . | ? | . | 19µM | ?
CC(C)(C)NC(=O)NC(=O)CSc1nnc(COc2ccccc2Cl)o1 | . | . | . | . | 17µM | .
SMILES | SMN2 splice up | Rab9 prom act | ELG1 DNA repair | ELG1 genotox | FLuc modulator | NPC1 prom act
CC1=C(C(=O)Nc2ccccc2)C(c2cccc(O)c2)n2nc(-c3ccccc3Cl)nc2N1 (centres undefined) | . | / | / | / | . | /
COc1ccc(CN2CCN(c3nc4ccccc4s3)CC2)cc1 | / | ? | ? | . | ? | .
CC(C)(N)C(=O)N[C@@H]1C(=O)N2[C@@H]1SC(C)(C)[C@H]2C(=O)O | .[9.22 µM] | / | / | / | / | /
COc1ccc(/C=N/N=C/c2ccc(OC)cc2)cc1 | / | . | . | . | ? | .
CC(C)(C)C1CCc2c(sc(NC(=O)c3cc4ccccc4c(=O)o3)c2C(N)=O)C1 (centres undefined) | . | / | / | / | . | /
CCOC(=O)c1cc(-c2ccccc2)n(-c2cccc(C(=O)N(CC)c3ccccc3)c2)c1C | / | / | / | / | . | /

Screening results as filed in PubChem BioAssay.
